# From PubChem BioAssay
# Several values for one entry are separate records, joined by “and”; a condition that tells them apart may be missing. Identical values can stand only once. Inconclusive results are not listed. Activity calls are given as the source filed them.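 How the source made its calls, unless noted: active means compounds killing one labelled cell type while sparing the other, by normalised counts and ratio limits, not self-fluorescent; inactive means the rest.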
# What was measured:
# [1] = EMT-state selective cytotoxicity in co-culture – imaging, PC-3E GFP, TEM4-18 mCherry, primary screen (AID 1345086); settings: PC-3E GFP / TEM4-18 mCherry co-culture, imaging cell counts, at 1 µM; for red/green cell ratio (normalised): actives lie on both sides, counts scaled to control wells, 1 = unselective;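 on all read-outs here: cells exposed to compound for 72 h before imaging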;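 on red/green cell ratio (normalised): normalised mesenchymal count divided by normalised epithelial count so high means epithelial killing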
# [2] = test system: Aerobactin synthetase IucA (Klebsiella pneumoniae); assay: inhibition of K. pneumoniae IucA enzyme – biochemical, Tocris library, absorbance (AID 1345561; call rule not given here;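 further: 100% = enzyme without compound and 0% = no enzyme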); settings: purified IucA enzyme assay, absorbance (OD) read-out; stronger effect = lower value;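 tested at 8 µM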
# [3] = viability loss in pontine glioma line – cell-based, SU-DIPG-XVII, MIPE5.0, CellTiter-Glo, qHTS, dose response (AID 1347060; cut-off not given, nearly all actives have AC50 up to about 26 µM); settings: CellTiter-Glo ATP luminescence
# [4] = viability loss in pontine glioma line – cell-based, SU-DIPG-XIII, MIPE4.0, CellTiter-Glo, qHTS, dose response (AID 1347061; cut-off not given, nearly all actives have AC50 up to about 37 µM;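 further: cells exposed to compound for 48 hours before readout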); settings: CellTiter-Glo ATP luminescence
# [5] = viability loss in pontine glioma line – cell-based, SU-DIPG-IV, MIPE4.0, CellTiter-Glo, qHTS, dose response (AID 1347063; cut-off not given, nearly all actives have AC50 up to about 30 µM;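 further: compound exposure lasted 48 hours before the viability readout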); settings: CellTiter-Glo ATP luminescence
# [6] = viability loss in pontine glioma line – cell-based, SU-DIPG-XIII, MIPE5.0, CellTiter-Glo, qHTS, dose response (AID 1347064; cut-off not given, nearly all actives have AC50 up to about 23 µM); settings: CellTiter-Glo ATP luminescence
# [7] = viability loss in pontine glioma line – cell-based, JHH-DIPG-1, MIPE4.0, CellTiter-Glo, qHTS, dose response (AID 1347062; cut-off not given, nearly all actives have AC50 up to about 27 µM); settings: JHH-DIPG-1 viability, CellTiter-Glo ATP luminescence
# [8] = measured here: epithelial PC-3E GFP cell survival
# [9] = measured here: mesenchymal TEM4-18 mCherry cell survival
structure (smiles),measurement,setting,value
CCCCCN(CCCCC)C(=O)C(CCC(=O)O)NC(=O)c1ccc(Cl)c(Cl)c1 (centres undefined),red/green cell ratio (normalised),[1],0.82 (inactive)
same,normalised cell number,[1]; [8],1.1
same,normalised cell number,[1]; [9],0.9
CCOC(N)=O,red/green cell ratio (normalised),[1],1.16 (inactive)
same,normalised cell number,[1]; [8],0.95
same,normalised cell number,[1]; [9],1.1
CCCCCCOc1ccccc1C(N)=O,red/green cell ratio (normalised),[1],1 (inactive)
same,normalised cell number,[1]; [8],0.94
same,normalised cell number,[1]; [9],0.94
CC(=O)OCC1=C(C(=O)O)N2C(=O)[C@@H](NC(=O)CSc3ccncc3)[C@H]2SC1,red/green cell ratio (normalised),[1],1.23 (inactive)
same,normalised cell number,[1]; [8],1
same,normalised cell number,[1]; [9],1.24
CCCCC(CC)CN1CN(CC(CC)CCCC)CC(C)(N)C1 (centres undefined),red/green cell ratio (normalised),[1],1.02 (inactive)
same,normalised cell number,[1]; [8],0.84
same,normalised cell number,[1]; [9],0.85
CC(C(=O)O)c1ccc(C(=O)c2cccs2)cc1 (centres undefined),red/green cell ratio (normalised),[1],1.06 (inactive)
same,normalised cell number,[1]; [8],0.96
same,normalised cell number,[1]; [9],1.02
C[C@H](N)[C@H](O)c1cccc(O)c1,red/green cell ratio (normalised),[1],1.4 (inactive)
same,normalised cell number,[1]; [8],0.79
same,normalised cell number,[1]; [9],1.1
COc1cc(OC)cc(OC)c1,red/green cell ratio (normalised),[1],0.87 (inactive)
same,normalised cell number,[1]; [8],1.26
same,normalised cell number,[1]; [9],1.09
O=C1c2ccccc2C(=O)c2c1ccc(O)c2O,red/green cell ratio (normalised),[1],0.87 (inactive)
same,normalised cell number,[1]; [8],1.05
same,normalised cell number,[1]; [9],0.91
Cn1c([N+](=O)[O-])cnc1COC(N)=O,red/green cell ratio (normalised),[1],1 (inactive)
same,normalised cell number,[1]; [8],1.01
same,normalised cell number,[1]; [9],1.01
CN(C)[C@@H]1C(=O)C(C(N)=O)=C(O)[C@@]2(O)C(=O)C3=C(O)c4c(O)ccc(Cl)c4[C@@H](O)[C@H]3C[C@@H]12,red/green cell ratio (normalised),[1],0.96 (inactive) and 1.05 (inactive)
same,normalised cell number,[1]; [8],1.09 and 1.32
same,normalised cell number,[1]; [9],1.05 and 1.38
CCOc1ccc(Cc2nccc3cc(OCC)c(OCC)cc23)cc1OCC,red/green cell ratio (normalised),[1],0.88 (inactive)
same,normalised cell number,[1]; [8],1
same,normalised cell number,[1]; [9],0.88
N=C(N)N,red/green cell ratio (normalised),[1],1.05 (inactive)
same,normalised cell number,[1]; [8],0.94
same,normalised cell number,[1]; [9],0.99
CCN(CC)CCNC(=O)COc1ccc(OC)cc1,red/green cell ratio (normalised),[1],1.07 (inactive)
same,normalised cell number,[1]; [8],1.11
same,normalised cell number,[1]; [9],1.18
CCOc1ccc(NC(C)=O)cc1,red/green cell ratio (normalised),[1],1.26 (inactive)
same,normalised cell number,[1]; [8],1.07
same,normalised cell number,[1]; [9],1.35
O=C(OCC(O)CO)c1ccccc1Nc1ccnc2cc(Cl)ccc12 (centres undefined),red/green cell ratio (normalised),[1],0.94 (inactive)
same,normalised cell number,[1]; [8],0.84
same,normalised cell number,[1]; [9],0.79
COc1ccc(C2C(=O)c3ccccc3C2=O)cc1,red/green cell ratio (normalised),[1],0.84 (inactive)
same,normalised cell number,[1]; [8],1.14
same,normalised cell number,[1]; [9],0.96
NCCS,red/green cell ratio (normalised),[1],1.27 (inactive)
same,normalised cell number,[1]; [8],0.91
same,normalised cell number,[1]; [9],1.16
CCN(CC)CCNC(=O)c1cc(Br)c(N)cc1OC,red/green cell ratio (normalised),[1],0.92 (inactive)
same,normalised cell number,[1]; [8],0.97
same,normalised cell number,[1]; [9],0.89
CC1(C)S[C@@H]2[C@H](NC(=O)[C@H](N)c3ccccc3)C(=O)N2[C@H]1C(=O)O,red/green cell ratio (normalised),[1],0.91 (inactive)
same,normalised cell number,[1]; [8],1.22
same,normalised cell number,[1]; [9],1.12
OCc1ccccc1O,red/green cell ratio (normalised),[1],1.09 (inactive)
same,normalised cell number,[1]; [8],0.88
same,normalised cell number,[1]; [9],0.96
C[N+](C)(C)CCOC(N)=O,red/green cell ratio (normalised),[1],1.21 (inactive)
same,normalised cell number,[1]; [8],0.85
same,normalised cell number,[1]; [9],1.03
O=c1ccc2ccccc2o1,red/green cell ratio (normalised),[1],1.12 (inactive)
same,normalised cell number,[1]; [8],0.98
same,normalised cell number,[1]; [9],1.1
O=C1OC(c2ccc(O)cc2)(c2ccc(O)cc2)c2ccccc21,red/green cell ratio (normalised),[1],1.12 (inactive)
same,normalised cell number,[1]; [8],0.94
same,normalised cell number,[1]; [9],1.05
Nc1ncnc2nc[nH]c12,red/green cell ratio (normalised),[1],1.1 (inactive)
same,normalised cell number,[1]; [8],1.11
same,normalised cell number,[1]; [9],1.22
O=c1[nH]cnc2nc[nH]c12,red/green cell ratio (normalised),[1],1.25 (inactive)
same,normalised cell number,[1]; [8],0.95
same,normalised cell number,[1]; [9],1.18
CC(=O)Nc1c(I)cc(I)c(C(=O)O)c1I,red/green cell ratio (normalised),[1],0.94 (inactive)
same,normalised cell number,[1]; [8],1.19
same,normalised cell number,[1]; [9],1.12
Nc1ccc(S(=O)(=O)NC(=O)c2ccccc2)cc1,red/green cell ratio (normalised),[1],1.62 (inactive)
same,normalised cell number,[1]; [8],0.9
same,normalised cell number,[1]; [9],1.46
O=C(O)c1ccccc1O,red/green cell ratio (normalised),[1],1.29 (inactive)
same,normalised cell number,[1]; [8],0.92
same,normalised cell number,[1]; [9],1.19
CCCC(C(=O)OCCN(CC)CC)(c1ccccc1)c1ccccc1,red/green cell ratio (normalised),[1],1.41 (inactive)
same,normalised cell number,[1]; [8],0.9
same,normalised cell number,[1]; [9],1.28
CO[C@]12C[C@@H](COC(=O)c3cncc(Br)c3)CN(C)[C@@H]1Cc1cn(C)c3cccc2c13,red/green cell ratio (normalised),[1],1.03 (inactive)
same,normalised cell number,[1]; [8],0.95
same,normalised cell number,[1]; [9],0.99
CN(C)CCOC(=O)COc1ccc(Cl)cc1,red/green cell ratio (normalised),[1],0.89 (inactive)
same,normalised cell number,[1]; [8],0.98
same,normalised cell number,[1]; [9],0.87
Cc1c(NC(C)C)c(=O)n(-c2ccccc2)n1C,red/green cell ratio (normalised),[1],0.88 (inactive)
same,normalised cell number,[1]; [8],0.91
same,normalised cell number,[1]; [9],0.8
O=C(O)c1cc(=O)c2ccccc2o1,red/green cell ratio (normalised),[1],0.88 (inactive)
same,normalised cell number,[1]; [8],0.88
same,normalised cell number,[1]; [9],0.78
CCCCC(CC)CN=C(N)NC(N)=NCCCCCCN=C(N)NC(N)=NCC(CC)CCCC (centres undefined),red/green cell ratio (normalised),[1],0.85 (inactive)
same,normalised cell number,[1]; [8],1.19
same,normalised cell number,[1]; [9],1.01
Nc1ccc(C(=O)NCC(=O)O)cc1,red/green cell ratio (normalised),[1],1.12 (inactive)
same,normalised cell number,[1]; [8],1.03
same,normalised cell number,[1]; [9],1.15
NC(CS)C(=O)O (centres undefined),red/green cell ratio (normalised),[1],0.99 (inactive)
same,normalised cell number,[1]; [8],1
same,normalised cell number,[1]; [9],0.99
COC(=O)N/N=C/c1c[n+]([O-])c2ccccc2[n+]1[O-],red/green cell ratio (normalised),[1],0.65 (inactive)
same,normalised cell number,[1]; [8],1.24
same,normalised cell number,[1]; [9],0.81
Cc1cc(C(C)(C)C)c(O)c(C)c1CC1=NCCN1,red/green cell ratio (normalised),[1],0.88 (inactive)
same,normalised cell number,[1]; [8],1.08
same,normalised cell number,[1]; [9],0.96
same,remaining activity,[2],99.4% (inactive)
same,outcome,[3],inactive
same,outcome,[4],inactive
same,outcome,[5],inactive
same,outcome,[6],inactive
O=C(c1ccc(F)cc1)C1CCN(CCn2c(=O)[nH]c3ccccc3c2=O)CC1,red/green cell ratio (normalised),[1],0.88 (inactive)
same,normalised cell number,[1]; [8],0.99
same,normalised cell number,[1]; [9],0.88
same,remaining activity,[2],124% (inactive)
same,outcome,[4],inactive
same,outcome,[7],inactive
same,outcome,[5],inactive
